# Assay results taken from PubChem BioAssay AID1490 (National Center for Advancing Translational Sciences (NCATS), 2009).
# Values joined by “and” are separate entries in the source; they are usually repeats but may differ in a detail not shown here. Equal entries are not always repeated. Screen size: about 310,000 compounds; about 11,000 (3.5%) were called active. Roughly 4% stayed inconclusive and do not appear here. The call rests on the fitted dose curve; in most records, active means well fitted inhibition curve with a large enough effect; inconclusive means small, poorly fitted or top-dose-only effect, or another doubt; inactive means no such curve, though single readings can be large or run the other way. The sample as a whole holds a higher share of actives than the screen did. The source holds several records for some structures; these can differ, active in one and inactive in another.
# Molecular target: 4'-phosphopantetheinyl transferase ffp (Bacillus subtilis) (UniProt Q9F4F7)
# Assay: qHTS Assay for Inhibitors of Bacillus subtilis Sfp phosphopantetheinyl transferase (PPTase);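 further: the enzyme is Sfp with the accession as filed and its product quenches rhodamine fluorescence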;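 on largest response in the series, negative = inhibition: 0% = enzyme reaction without inhibitor and -100% = no enzyme wells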
# Details: Biochemical Sfp PPTase activity
# How it was run: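 Step 1, compound plus 15 nM Sfp-PPTase, 15 min, room temperature. Step 2, add rhodamine-CoA (5 uM) and BHQ-2-YbbR (12.5 uM). Step 3, read 525/598 nm fluorescence at 0 and 30 min.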
# Potency means the concentration at half of the fitted maximal effect.
SMILES,"largest response in the series, negative = inhibition",Potency
CN(C)/C=C(\C=[N+](C)C)c1[nH]ncc1[N+](=O)[O-],0.787% (inactive),
C[C@@H]1C[C@@H]2O[C@H]2/C=C\C=C\C(=O)Cc2c(Cl)c(O)cc(O)c2C(=O)O1,,15.8 µM (active)
COC(=O)c1ccc2[se]c(CC3CCCCC3)c(I)c2c1,-1.34% (inactive),
O=C1NC(=O)N(Cc2ccco2)C(=O)/C1=C\c1cccn1CCOc1ccccc1,,20 µM (active)
CC(C)(C)c1ccc(CN2C(=O)CN=C(c3ccccc3)c3ccccc32)cc1,-3.66% (inactive),
CN1CCN(C(=S)SCC(=O)Nc2ccc(Cl)cc2C(=O)c2ccccc2)CC1,-8.26% (inactive),
C[C@@]12CC[C@H]3[C@@H](CC[C@]4(O)C[C@H](O)CC[C@@]34C=O)[C@]1(O)CC[C@@H]2C1=CC(=O)OC1,17.6% (inactive),
c1cncc(CNC2=NCCC2)c1,12.2% (inactive),
C=CCN(CC=C)C(=O)Nc1ccc(OCC)cc1,0.3% (inactive),
C=CCN1C(=O)C2(C(C(=O)OCC)=C(N)Oc3c2c(=O)oc2ccccc32)c2ccccc21 (centres undefined),-13.3% (inactive),
c1cc2c(cc1CCNC1CCCCCC1)OCO2,-0.383% (inactive),
C=CCSSCC=C,-26.6% (inactive),
OC(Cn1c2ccccc2c2ccccc21)C[n+]1ccccc1 (centres undefined),4.01% (inactive),
Cc1ccc(-c2nn(CCC#N)cc2C(=O)O)cc1C,25.7% (inactive),
COc1ccc(C2N3CC(C)(C)CN23)cc1 (centres undefined),0.855% (inactive),
CC(C)(Cc1c[nH]c2ccc(Cl)cc12)NCCOc1ccccc1OCC1CC1,-25.3% (inactive),35.5 µM (active)
N#CC(C#N)=Cc1cc(O)c(O)c([N+](=O)[O-])c1,-27.4% (inactive) and 8.16% (inactive),
BrC1C(Br)C(Br)C(Br)C(Br)C1Br (centres undefined),,79.4 µM (active)
Cc1ccc(-n2c(C)cc(/C=C3\C(=O)NC(=O)N(C)C3=O)c2C)cc1C,-19.1% (inactive),
Cc1ccnc(-n2c(C)cc(/C=C3\C(=O)NC(=S)N(C)C3=O)c2C)c1,,25.1 µM (active)
CN1CCC(N(C)Cc2cccnc2)CC1,,89.1 µM (active)

SMILES,"largest response in the series, negative = inhibition",Potency
CCCCC/C=C\C/C=C\C/C=C\C=C\[C@H](CCCC(=O)O)OO,1.29% (inactive) and 7.78% (inactive),
COP(=O)(NS(=O)(=O)c1ccccc1)OC,17.4% (inactive),
N#Cc1cc(Br)c(O)c(Br)c1,9.61% (inactive),
COC(=O)N1C(c2ccccc2)C1c1ccccc1 (centres undefined),17.3% (inactive),
COc1ccc(NC(=O)N2CCC3(CC2)OCCO3)c(OC)c1,-7.26% (inactive),
CCN1CC2C3CCC(C)(O3)C2C1 (centres undefined),13.8% (inactive),
CN(C)C(=O)Oc1cc(OC(=O)N(C)C)cc(C(O)CNC(C)(C)C)c1 (centres undefined),2.1% (inactive),
Cc1ccc(S(=O)(=O)N(C)c2ccc(C(=O)NCC3(N(C)C)CCCCC3)cc2)cc1,13.3% (inactive),
CC(C)CN1CCN(Cc2ccccc2C(F)(F)F)CC1CCO (centres undefined),6.48% (inactive),
CCN1C[C@]2(C)CC[C@H](O)[C@@]34[C@@H]5CC6[C@@H](OC)C[C@@](O)([C@@H]5[C@@H]6O)[C@H](C[C@@H]23)[C@H]14,12.6% (inactive),
CCCCC/C=C\C/C=C\C/C=C\CCCCCCC(=O)NCCO,-6.26% (inactive) and -18.5% (inactive) and 24.4% (inactive),
CN1CCN(C(=O)O[C@@H]2c3nccnc3C(=O)N2c2ccc(Cl)cn2)CC1,-8.07% (inactive),
CCCCC/C=C\C/C=C\C/C=C\C/C=C\CCCCCC(=O)NCCO,-11.4% (inactive) and -19.7% (inactive) and 32% (inactive),25.1 µM (active)
CCCCCCCCCCCCCC(=O)O[C@@H]1[C@@H](C)[C@@]2(O)[C@@H](C=C(CO)C[C@]3(O)C(=O)C(C)=C[C@@H]23)[C@@H]2C(C)(C)[C@]12OC(C)=O,9.82% (inactive),
Cc1ccc(C2CN(C)CC2C(=O)c2ccc(F)cc2)cc1 (centres undefined),15% (inactive),
CC(C)(C)c1ccc(OC(=O)N2CCCCC2)cc1,-1.08% (inactive),
CCN1C[C@@]2(COC)CC[C@H](OC)[C@]34[C@@H]1[C@]1(OCO[C@@]15C[C@@H](OC)C1C[C@H]3[C@H]5[C@@H]1OC)[C@H](O)[C@@H]24,4.99% (inactive),
CC(C)(c1ccc(OC[C@@H]2CO2)cc1)c1ccc(OC[C@H]2CO2)cc1,-26.3% (inactive),
N[C@H](C(=O)O)c1cc(=O)[nH]o1,2.79% (inactive),
COc1ccc2[nH]cc(CCNCc3ccc(Br)cc3)c2c1,-23.1% (inactive),
C[C@H]1CC[C@@]2(NC1)O[C@@H]1C[C@H]3[C@@H]4CC=C5C[C@@H](O)CC[C@]5(C)[C@@H]4CC[C@]3(C)[C@@H]1[C@@H]2C,7.1% (inactive),

SMILES,"largest response in the series, negative = inhibition",Potency
CC1=CC(=O)C2=C(C)C[C@H](O)[C@H]3[C@H](C)C(=O)O[C@@H]3C12 (some centres undefined),33% (inactive),
c1ccc(CN2CC[C@@]3(CCCNC3)C2)cc1,1.98% (inactive),
CC[C@]1(O)C(=O)OCc2c1cc1n(c2=O)Cc2cc3ccccc3nc2-1,6.01% (inactive),
Cc1cc(C)cc(NC(=S)NC2CC3CCCC(C2)N3Cc2cccs2)c1 (centres undefined),14.7% (inactive),
NC[C@H](O)c1ccc(O)cc1,5.47% (inactive),
c1csc(CN2CC3(CCNCC3)C2)n1,12.2% (inactive),
CCOC(=O)c1c(N)n(Cc2ccccc2)c2nc3ccccc3nc12,13.5% (inactive),
Cc1cccc([C@H](C)c2cnc[nH]2)c1C,9.27% (inactive),
CN(C)CC1CCCCC1=O (centres undefined),9.1% (inactive),
CN(c1ccccc1)c1ccc([N+](=O)[O-])c2nonc12,-10.3% (inactive),
CO[C@H]1[C@@H](O)[C@@H](C)O[C@H](O[C@H]2[C@H](Oc3cccc4c(O)c5c(=O)oc6ccc(C)c7c(=O)oc(c34)c5c67)O[C@H](C)[C@H](O)[C@@H]2O)[C@@H]1O,-22.5% (inactive),
CCOP(=O)(OCC)C(O)c1ccc(OC)cc1OC (centres undefined),9.04% (inactive),
Clc1ccc([C@@H]2C[C@H]3CC[C@@H]2N3)cn1,9.37% (inactive),
Cc1ccc(-n2c(O)c(C=NCC3CCCO3)c(=O)[nH]c2=O)c(C)c1 (centres undefined),-4.95% (inactive),
C[C@@H]1C[C@H]2CC[C@H](O2)[C@H](C)C(=O)O[C@@H](C)C[C@@H]2CC[C@@H](O2)[C@@H](C)C(=O)O[C@H](C)C[C@H]2CC[C@H](O2)[C@H](C)C(=O)O[C@@H](C)C[C@@H]2CC[C@@H](O2)[C@@H](C)C(=O)O1,6.1% (inactive),
CN[C@@H]1C[C@H]2O[C@@](C)([C@@H]1OC)n1c3ccccc3c3c4c(c5c6ccccc6n2c5c31)C(=O)NC4,0.89% (inactive) and -25.9% (inactive),
CC(=O)Oc1ccccc1C(=O)Nc1ncc([N+](=O)[O-])s1,-19.7% (inactive),50.1 µM (active)
Cc1cccc(-n2c(O)c(C=NC34CN5CN(CN(C5)C3)C4)c(=O)[nH]c2=O)c1,9.77% (inactive),
O=c1c2ccccc2nc(/C=C/c2ccco2)n1-c1ccccc1O,,10 µM (active)
Fc1ccc(C(OCCN2CCN(C/C=C\c3ccccc3)CC2)c2ccc(F)cc2)cc1,,89.1 µM (active)
CC(=NC1CCN(Cc2ccccc2)CC1)c1c(O)n(C)c(=O)n(C)c1=O,8.13% (inactive),

SMILES,"largest response in the series, negative = inhibition",Potency
Cc1cccc(-n2c(C)nc3cc(C(=O)N4CCC5(CC4)OCCO5)ccc32)c1,8.78% (inactive),
CN1[C@@H]2CC[C@H]1CC(OC(=O)c1cc(Cl)cc(Cl)c1)C2 (some centres undefined),10.2% (inactive),
COc1ccc(C2Oc3c(I)c(OC)cc(OC)c3CC2O)cc1OC (centres undefined),-16.3% (inactive),
CN1CCCC(=C(c2cccs2)c2cccs2)C1,3.76% (inactive),
O=C(NC(c1ccc(Cl)cc1)P(=O)(Oc1ccccc1)Oc1ccccc1)OCc1ccccc1 (centres undefined),19.5% (inactive),
c1ccc2sc(C3CCCNC3)nc2c1 (centres undefined),9.62% (inactive),
O=C1NC(=O)N(c2ccc(F)cc2)C(=O)/C1=C/c1ccc2c(c1)CCCN2Cc1ccccc1,,44.7 µM (active)
c1ccc(CCCCN2CCC(c3ccccc3)CC2)cc1,-6.46% (inactive) and 2.8% (inactive),
CC[C@@H]1CN2CC[C@@H]1C[C@H]2[C@H](O)c1ccnc2ccc(OC)cc12,6.78% (inactive),
CC(=O)c1c(O)c(C)c(O)c(Cc2c(O)c3c(c(C(=O)/C=C\c4ccccc4)c2O)OC(C)(C)C=C3)c1O,-29.6% (inactive),
CC(Cc1cccs1)NCc1ccc(Cl)cc1 (centres undefined),26% (inactive),
CC12CN3CC(C)(CN(C1)C3c1cccs1)C2 (centres undefined),10.2% (inactive),
CCOP(=S)(OCC)C(O)CCCCCn1c(=O)c(F)cn(C2CCCO2)c1=O (centres undefined),8.97% (inactive),
C[C@H]1C/C=C/[C@@H]2[C@@H]3O[C@]3(C)[C@@H](C)[C@H]3[C@H](Cc4ccccc4)NC(=O)[C@]32OC(=O)O/C=C/[C@](C)(O)C1=O,-0.438% (inactive),
Cc1nc2ccccn2c1P(=S)(N1CCCCC1)N1CCCCC1,,56.2 µM (active)
CCC(=O)CC(c1ccc([N+](=O)[O-])cc1)c1c(O)c2ccccc2oc1=O (centres undefined),6.92% (inactive),
CC[N+](C)(CC)CCC[n+]1c(-c2ccccc2)c2cc(N)ccc2c2ccc(N)cc21,,28.2 µM (active) and 50.1 µM (active)
COc1ccccc1NC(=O)N1C[C@@H]2C[C@@H](C1)c1cccc(=O)n1C2,13.6% (inactive),
